# Test results published in the supplement of paper PMC10127200.
# Counter-ions that a name gives are not always drawn.
# Key:
# Test in all cases: Euclidean distance of Cell Painting phenotypic profile (signed KS, 77 features) to DMSO centroid (dimensionless distance); 5 or 10 uM (library dependent); higher = stronger phenotypic change vs DMSO (phenoactivity)
# Details in all cases: 48 h
# 786-O = test system: 786-O
# How it was run: (§1)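 Stained cells were imaged confocally at 20X with 9 fields per well, after 48 h of exposure to library compounds at 10 or 5 uM (set by library; 0.1% DMSO final). The cells were five cancer lines and a healthy fibroblast line. From the images, Harmony extracted 77 features, each expressed as a signed Kolmogorov-Smirnov statistic relative to same-plate vehicle wells. Phenoactivity is measured as Euclidean distance to the median vehicle profile, using plate-position-corrected, correlation-weighted profiles averaged across replicates at the top dose.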
# A549 = test system: A549
# How it was run: as §1
# DU145 = test system: DU145
# How it was run: as §1
# FB = test system: FB
# How it was run: as §1
# HEPG2 = test system: HEPG2
# How it was run: as §1
# OVCAR4 = test system: OVCAR4
# How it was run: as §1
Compound,Euclidean distance (786-O),Euclidean distance (A549),Euclidean distance (DU145),Euclidean distance (FB),Euclidean distance (HEPG2),Euclidean distance (OVCAR4)
OC[C@H]1O[C@H](O[C@H]2O[C@H](CO)[C@@H](O)[C@H](O)[C@H]2O)[C@H](O)[C@@H](O)[C@@H]1O [D-(+)-Trehalose dihydrate],0.894,1.33,1.15,1.04,0.672,1.09
CNC(=O)c1ccccc1Nc1nc(Nc2ccc(N3CCOCC3)cc2OC)ncc1Cl,2.97,3.02,2.18,3.92,2.08,3.5
Cc1c(OCC(F)(F)F)ccnc1C[S@@+]([O-])c1nc2ccccc2[nH]1 [Dexlansoprazole],0.708,0.614,0.925,1.52,0.629,1.1
NC(=O)c1ccc(I)c([N+](=O)[O-])c1 [Iniparib (BSI-201)],1.06,0.758,1.44,1.31,0.803,1.14
Nc1nc(OCc2cc(Br)cs2)c2[nH]cnc2n1 [Lomeguatrib],1.07,1.13,1.15,1.29,0.861,1.04
CC1=C(/C=C/C(C)=C/C=C/C(C)=C\C(=O)O)C(C)(C)CCC1 [Isotretinoin],1.68,1.11,1.24,1.94,1.63,1.46
CCCCC(=O)O[C@]1(C(=O)CO)[C@@H](C)C[C@H]2[C@@H]3CCC4=CC(=O)C=C[C@]4(C)[C@@]3(F)[C@@H](O)C[C@@]21C [Betamethasone Valerate],1.33,1.98,2.2,1.71,0.591,2.13
CCOc1ccc2nc(S(N)(=O)=O)sc2c1 [Ethoxzolamide],0.892,0.718,1.34,1.35,1.09,0.937
CN(C)CCOc1ccc(-c2nc(-c3ccncc3)c(-c3ccc4c(c3)CC/C4=N\O)[nH]2)cc1,1.49,1.63,2.08,2.65,4.66,2.22
CC1(C)O[C@H]2CC(=O)OC[C@]23[C@H]2CC[C@@]4(C)[C@H](c5ccoc5)OC(=O)[C@H]5O[C@]54[C@]2(C)C(=O)C[C@@H]13 [Limonin],0.804,0.714,0.885,0.843,1.05,1.05
CC1(C)O[C@@H]2[C@@H](CO[C@@]3(COS(N)(=O)=O)OC(C)(C)O[C@@H]23)O1 [Topiramate],1.24,1.07,0.829,0.965,0.72,0.977
O=C(CCCN1CC=C(n2c(=O)[nH]c3ccccc32)CC1)c1ccc(F)cc1 [Droperidol],1.34,0.569,0.766,0.888,0.689,0.73
OC[C@H]1O[C@@H](Oc2ccc(O)cc2)[C@H](O)[C@@H](O)[C@@H]1O [Arbutin],1.12,0.916,2.06,0.914,0.919,1.73
N#CCC1(n2cc(-c3ncnc4[nH]ccc34)cn2)CN(C2CCN(C(=O)c3ccnc(C(F)(F)F)c3F)CC2)C1,1.27,1.05,1.46,1.34,0.742,1.05
C#C[C@]1(OC(C)=O)CC[C@H]2[C@@H]3CCC4=C[C@@H](OC(C)=O)CC[C@@H]4[C@H]3CC[C@@]21C [Ethynodiol diacetate],1.27,1.31,0.938,1.29,0.735,1.1
Cc1ccc([C@@H]2O[C@H](CO)[C@@H](O)[C@H](O)[C@H]2O)cc1Cc1ccc(-c2ccc(F)cc2)s1 [Canagliflozin],1.32,1.86,0.716,1.12,0.807,1.77
COc1cc(F)c(C(C)C)cc1-c1ccc(C(F)(F)F)cc1CN1C(=O)O[C@H](c2cc(C(F)(F)F)cc(C(F)(F)F)c2)[C@@H]1C [Anacetrapib (MK-0859)],0.703,0.903,1.12,0.869,1.84,0.709
CCCCc1ncc(/C=C(\Cc2cccs2)C(=O)O)n1Cc1ccc(C(=O)O)cc1 [Eprosartan Mesylate],0.683,0.706,1.64,0.647,1.3,1.44
CNC(=C[N+](=O)[O-])NCCSCc1ccc(CN(C)C)o1 [Ranitidine],0.881,0.596,0.696,0.903,1.02,0.83
CCCNCC(O)COc1ccccc1C(=O)CCc1ccccc1 (configuration not stated) [Propafenone HCl],1.59,1.51,1.37,1.36,0.85,1.26
CN(C)CCc1c[nH]c2ccc(C[C@H]3COC(=O)N3)cc12 [Zolmitriptan],1.26,1.23,1.25,0.876,0.663,1.74
O=C(O)Cc1ccccc1Nc1c(Cl)cccc1Cl [Diclofenac Potassium],1.38,0.427,0.963,1.35,1.1,0.893
Cc1ccc(-c2c(-c3nn(C)c4ncnc(N5CC[C@H](N6CCCCC6)C5)c34)cnn2C)cc1,0.748,0.927,0.814,1.22,0.843,1.27
CN(C)CCCN1c2ccccc2CCc2ccc(Cl)cc21 [Clomipramine HCl],1.08,0.845,1.4,1.93,1.92,1.77

Compound,Euclidean distance (786-O),Euclidean distance (A549),Euclidean distance (DU145),Euclidean distance (FB),Euclidean distance (HEPG2),Euclidean distance (OVCAR4)
CN1C(=O)C(Cc2c[nH]c3ccccc23)NC1=S (configuration not stated) [Necrostatin-1],1.05,1.61,1.1,0.994,0.953,1.55
Nc1nc(CC(=O)Nc2ccc(CCNC[C@H](O)c3ccccc3)cc2)cs1 [Mirabegron],0.989,1.17,1.1,1.21,0.802,1.68
COc1cc(N2CCN(C)CC2)ccc1Nc1nccc(-c2cn(C)c3cnccc23)n1,2.55,1.56,1.34,2.68,1.53,2.69
Oc1ccc2c(c1)CC[C@H](c1ccccc1)[C@@H]2c1ccc(OCCN2CCCC2)cc1 [Lasofoxifene Tartrate],2.93,2.42,3.01,2.8,4.32,2.5
CO/N=C(/C(=O)N[C@@H]1C(=O)N2C(C(=O)OCOC(=O)C(C)(C)C)=C(C)CS[C@H]12)c1csc(N)n1 [Cefetamet pivoxil hydrochloride],1.66,1.04,1.11,0.939,0.729,0.914
Clc1ccc(CSC(Cn2ccnc2)c2ccc(Cl)cc2Cl)cc1 (configuration not stated) [Sulconazole Nitrate],1.3,1.23,1.07,0.983,1.1,1.31
CC(C)C[C@H](NC(=O)CNC(=O)[C@H](Cc1ccc(O)cc1)NC(=O)[C@H](CO)NC(=O)[C@H](Cc1c[nH]c2ccccc12)NC(=O)[C@H](Cc1cnc[nH]1)NC(=O)[C@@H]1CCC(=O)N1)C(=O)N[C@@H](CCCNC(=N)N)C(=O)N1CCC[C@H]1C(=O)NCC(N)=O [Gonadorelin Acetate],1.59,1.23,0.611,1.19,0.828,1.22
CCc1c2c(nc3ccc(OC(=O)N4CCC(N5CCCCC5)CC4)cc13)-c1cc3c(c(=O)n1C2)COC(=O)[C@]3(O)CC [Irinotecan HCl Trihydrate],3.01,3.5,4.47,4.08,3.19,3.1
C[C@]1(COc2ccc(N3CCC(Oc4ccc(OC(F)(F)F)cc4)CC3)cc2)Cn2cc([N+](=O)[O-])nc2O1 [Delamanid],0.922,1.11,0.888,0.823,0.492,0.969
Cc1cnc(C(=O)N[C@H]2CCCCC/C=C\[C@@H]3C[C@@]3(C(=O)NS(=O)(=O)C3CC3)NC(=O)[C@@H]3C[C@@H](Oc4nc5ccccc5c5ccccc45)CN3C2=O)cn1 [Paritaprevir (ABT-450)],1.48,1.53,1.52,1.17,0.513,1.39
CCNC(=O)c1[nH]nc(-c2cc(Cl)c(O)cc2O)c1-c1ccc(OC)cc1,2.94,3.74,2.8,3.65,3.19,2.79
COc1ccc(C(C)=O)c(O)c1 [Paeonol],1.07,0.755,0.885,0.979,0.302,1.58
CN[C@@H]1[C@H](O)[C@H](NC)[C@H]2O[C@@]3(O)C(=O)C[C@@H](C)O[C@H]3O[C@@H]2[C@H]1O [Spectinomycin 2HCl],1.1,0.735,0.979,1.48,0.555,0.972
Cc1c(C(N)=O)cc([N+](=O)[O-])cc1[N+](=O)[O-] [Dinitolmide],0.913,1.4,0.756,0.814,0.831,1.38
CCC(=O)Oc1ccc2c(c1)CCC1C2CCC2(C)C(OC(=O)CC)CCC12 (stereo not drawn) [17-Beta-Estradiol-3.17-Dipropionate],1.55,0.8,1.46,1.21,0.326,0.98
O=C1OCCN1/N=C/c1ccc([N+](=O)[O-])o1 [Furazolidone],1.14,1.26,1.02,1.13,0.999,1.09
CCOC(=O)C1=C(COCCN)NC(C)=C(C(=O)OC)C1c1ccccc1Cl (configuration not stated) [Amlodipine Besylate],1.08,0.672,0.871,1.18,1.64,1.07
C/C=C1/[C@H](O[C@@H]2O[C@H](CO)[C@@H](O)[C@H](O)[C@H]2O)OC=C(C(=O)OC)[C@H]1CC(=O)OCCc1ccc(O)c(O)c1 [Oleuropein],0.802,0.844,0.63,0.971,0.64,1.46
Nc1cc(C(Cl)=C(Cl)Cl)c(S(N)(=O)=O)cc1S(N)(=O)=O [Clorsulon],1.15,0.636,0.797,0.676,0.743,1.18
CCN1/C(=C/C(C)=O)Sc2ccc(OC)cc21,0.422,0.711,1.03,0.64,1.98,0.872
Oc1c(Cl)cc(Cl)c(Cl)c1Cc1c(O)c(Cl)cc(Cl)c1Cl [Hexachlorophene],2.16,1.62,1.19,3.31,2.53,1.64
C[C@]1(c2nc3c(C(N)=O)cccc3[nH]2)CCCN1 [Veliparib (ABT-888)],1.29,1,0.896,1.35,0.938,1.16
O=C(/C=C/c1ccccc1)NC(NC(=S)Nc1cccc2cccnc12)C(Cl)(Cl)Cl (configuration not stated) [Salubrinal],0.979,1.28,1,1.21,1.04,1.28
